RGS8-Gao = regulators of human RGS8-Galphao interaction; P09471; multiplexed bead flow cytometry, RGS8-Galphao binding; actives lie on both sides; response (percent of control binding), % at 10 µM; 0.34% of 220,000 active; in the data active = response below about 60% or above about 140%; inactive = in between;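 note: Galphao activated as the GDP aluminium fluoride complex binding bead-coupled RGS8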
RGS16-Gao HTS = regulators of human RGS16-Galphao interaction; 0.38% of 220,000 active; bead-based flow cytometry RGS16-Galphao binding, fluorescence; actives lie on both sides; O15492+P09471; binding response (% of control), % at 10 µM; call rule not given here;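 note: Galphao activated by GDP with aluminum fluoride before binding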
GSH bead fluor = GSH bead compound fluorescence profile; GSH beads flow cytometry, compound fluorescence 488/530 nm; hits give high values; fluorescence (KMESF) at 10 µM; 0.25% of 190,000 active; AID 1776; in the data active = fluorescence above about 89;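 note: glutathione beads carrying GST-tagged Bcl family fusion proteins plus one bare bead set; values are compound well signal with DMSO vehicle wells as background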
RGS7-Gao reg = regulators of human RGS7-Galphao interaction | Multiplexed bead flow cytometry, RGS7-Galphao binding; actives lie on both sides | binding response (% of control), % at 10 µM | 0.35% of 220,000 active; in the data active = binding response below about 49% or above about 150%; inconclusive = no clear call, values can overlap the other calls; inactive = in between;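 note: fluorescent Galphao held in activated GDP-AlF4 state binding bead-coupled RGS7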
Avidin bead fluor = avidin bead compound fluorescence profile. Avidin beads, compound fluorescence 488/530 nm, flow cytometry; hits give high values. fluorescence (KMESF) at 10 µM. 0.38% of 220,000 active; in the data active = fluorescence above about 47
RGS4-Gao reg = human RGS4-Galphao interaction regulation. P09471. Multiplexed bead flow cytometry, RGS4-Galphao binding; actives lie on both sides. binding response (% of control), % at 10 µM. 0.33% of 220,000 active. AID 1415; in the data active = binding response below about 49% or above about 150%; inactive = in between;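 note: fluorescent Galphao activated with aluminum fluoride binding bead-coupled RGS4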
* = called active by the depositor; ? = inconclusive; . = no result shown; [ ] = dose if it differs, or a comment. Most compounds without a hit are left out; they make up all but 1.2% or so of the library.

SMILES	RGS8-Gao	RGS16-Gao HTS	GSH bead fluor	RGS7-Gao reg	Avidin bead fluor	RGS4-Gao reg
CCOC(=O)c1[nH]c(C)c(C(=O)Nc2ccccc2F)c1C	97	105	25	127	108*	102
Cc1ccc(NC(=O)Nc2ccc(F)cc2F)c(OC(F)F)c1	104	108	25	101	9	101
N#Cc1ccccc1Sc1ccccc1N	12*	0.4*	25	14*	-2	20*
Cc1ccccc1NC(=O)C1CCCN1C(=O)NC1CCCCC1 (stereo unspecified)	103	104	263*	102	8	102
Cc1cc(NC(=O)C2(c3ccccc3)CCCC2)no1	113	160	16	135	59*	136
O=C(C1CCCO1)N1CCN(Cc2c(O)ccc3ccccc23)CC1 (stereo unspecified)	100	101	16	113	61*	104
CCc1nc2sc(C)c(C)c2c(=O)n1CCO	105	141	28	120	52*	130
Cc1cc([N+](=O)[O-])ccc1NCc1ccco1	100	103	10	100	10	102
COC(=O)CCNS(=O)(=O)c1ccc2ccccc2c1	90	76	6	130	66*	106
CCOC(=O)/C(C#N)=N/Nc1ccccc1C#N	98	105	.	?	47*	114
COc1cc(OC)c(OC)cc1/C=N/N(C)c1ccccc1	108	148	33	134	54*	148
O=C1CCC(C(=O)OCC(=O)c2ccccc2)N1 (stereo unspecified)	79	75	10	69	8	75
CN(C)c1nc(SCC#N)nc(N(C)C)n1	101	106	26	115	59*	106
CCCCC1C(C#N)=C(C)NC2=C1C(=O)CC(C)(C)C2 (stereo unspecified)	103	104	253*	103	6	100
CCCCn1c(CN2CCN(C)CC2)nc2ccccc21	100	99	25	99	10	101
COC(=O)c1scc(C)c1NS(=O)(=O)c1ccc(NC(C)=O)cc1	100	99	.	?	9	101
Nc1sc(-c2ccccc2)c(Cc2ccccc2)c1C(=O)O	105	105	11	104	25	100
Cn1c2ccccc2c(=O)c2c(=O)n(C3CCCCC3)c(-c3cccs3)nc21	99	100	18	100	35	102
Cc1cc(C)n(CC(O)CN(c2ccccc2)S(=O)(=O)c2ccccc2)n1 (stereo unspecified)	96	116	39	146	67*	100
Cc1nnc(NC(=O)c2ccc(C)c(S(=O)(=O)N3CCOCC3)c2)s1	102	99	46	100	6	101
O=C(OCC(=O)N1CCN(C(=O)c2ccco2)CC1)C1=COCCO1	91	90	31	138	82*	94
Cn1c(Cn2c(=O)sc3ccccc32)nnc1SCC(=O)NCc1ccco1	100	107	16	97	26	99
C=CCn1c(=N)n(CC(=O)c2ccc(OC)cc2)c2ccccc21	105	104	.	?	7	105
CC1C(=O)CCC1(C(=O)O)c1ccccc1 (stereo unspecified)	101	118	13	110	49*	114
Cc1nc(SCC(=O)O)c2oc3ccccc3c2n1	103	132	25	98	8	100
O=S(=O)(NC1CCCCCCC1)c1cccs1	99	101	275*	100	8	99
CCCn1c(CN2CCN(C)CC2)nc2ccccc21	13*	14*	37	16*	0	23*
CCO[C@@H]1OC(C(=O)NC2CC2)=C[C@H](C2CC2)[C@H]1CCCO	97	102	.	?	9	99
COc1ccc(NC(=S)N2CCCC2)cc1OC	99	100	13	105	11	102

Screening data deposited in PubChem by NMMLSC.
